Reference: PubChem BioAssay AID1835 (Johns Hopkins Ion Channel Center, 2009)
The campaign covered roughly 2,400 compounds. About 750 (31%) were called active. This is one part of the list. Values without a mark were called inactive.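 How the source made its calls: active means median signal gain over dofetilide-blocked control wells reaching their mean plus 3 SD, so readout 1 at least 0; inactive means the rest.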

Each molecule was assayed against Voltage-gated inwardly rectifying potassium channel KCNH2 (Homo sapiens) (UniProt Q12809) (assay: hERG protection against dofetilide inhibition, confirmation, cell-based, thallium flux, duplicate retest, dofetilide IC70 (AID 1835)). Conditions: hERG cell line, FluxOR thallium flux, dofetilide-blocked; at 10 µM; hits give high values.
Voltage-gated inwardly rectifying potassium channel KCNH2 (Homo sapiens), sequence (Q12809 whole entry, looked up): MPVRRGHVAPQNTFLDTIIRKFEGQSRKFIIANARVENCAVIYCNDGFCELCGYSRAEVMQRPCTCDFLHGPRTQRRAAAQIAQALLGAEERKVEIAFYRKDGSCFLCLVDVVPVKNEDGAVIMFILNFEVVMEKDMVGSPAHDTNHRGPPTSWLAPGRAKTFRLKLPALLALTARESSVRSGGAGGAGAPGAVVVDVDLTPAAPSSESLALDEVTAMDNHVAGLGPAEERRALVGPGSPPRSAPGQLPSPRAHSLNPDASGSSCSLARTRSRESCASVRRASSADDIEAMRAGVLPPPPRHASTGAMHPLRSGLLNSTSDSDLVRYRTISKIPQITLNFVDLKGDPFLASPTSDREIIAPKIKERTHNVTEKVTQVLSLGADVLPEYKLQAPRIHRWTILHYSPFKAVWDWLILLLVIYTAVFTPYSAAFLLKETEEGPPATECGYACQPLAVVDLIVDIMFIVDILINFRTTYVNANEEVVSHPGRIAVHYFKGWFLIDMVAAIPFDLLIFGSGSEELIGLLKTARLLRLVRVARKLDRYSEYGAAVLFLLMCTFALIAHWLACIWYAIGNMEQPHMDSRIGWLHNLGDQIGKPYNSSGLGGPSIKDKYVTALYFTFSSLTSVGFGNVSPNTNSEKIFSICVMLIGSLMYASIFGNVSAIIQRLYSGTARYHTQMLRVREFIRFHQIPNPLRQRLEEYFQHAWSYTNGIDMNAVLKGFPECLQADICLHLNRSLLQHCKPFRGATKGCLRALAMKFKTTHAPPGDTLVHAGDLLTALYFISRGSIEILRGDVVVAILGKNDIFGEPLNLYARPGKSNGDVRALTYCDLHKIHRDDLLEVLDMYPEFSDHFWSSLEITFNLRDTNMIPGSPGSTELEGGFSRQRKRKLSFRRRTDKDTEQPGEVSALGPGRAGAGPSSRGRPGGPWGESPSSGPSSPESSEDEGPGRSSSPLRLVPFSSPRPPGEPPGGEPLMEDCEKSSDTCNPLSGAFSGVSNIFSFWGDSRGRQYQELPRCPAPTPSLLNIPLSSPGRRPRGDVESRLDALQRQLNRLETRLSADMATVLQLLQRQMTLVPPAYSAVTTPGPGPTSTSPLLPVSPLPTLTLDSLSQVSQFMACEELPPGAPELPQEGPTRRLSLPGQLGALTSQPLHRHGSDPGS

Row | SMILES | activity increase over dofetilide control, less the hit threshold
1 | Cc1noc(C)c1CSc1ncnc2sc3c(c12)CCCCC3 | 4% (active)
2 | COc1cc(NC(=O)CCCOc2ccc(Cl)cc2Cl)c(C(=O)O)cc1OC | -6%
3 | CCC(C)(C)C1CCc2c(sc(NC(=O)c3ccccc3C(=O)O)c2C#N)C1 (stereo unspecified) | 18% (active)
4 | O=C(OCc1ccccc1)C1=NNC2C(=O)N(c3ccc(Br)cc3)C(=O)C12 (stereo unspecified) | -2%
5 | COc1ccc(-c2cc(C(=O)Nc3ccccc3SC)no2)cc1 | -2%
6 | CCOc1ccc2nc(N3C(=O)/C(=C/c4ccc(Cl)cc4)NC3=S)sc2c1 | 22% (active)
7 | Cc1cc(C)cc(-n2c(C)cc(/C=N/NC(=O)CN(c3c(C)cccc3C)S(C)(=O)=O)c2C)c1 | -1%
8 | O=C(Nc1nnc(C2=COCCO2)o1)c1ccc(Br)cc1 | -42%
9 | CC(=O)Nc1ccc(S(=O)(=O)N2CCC(NC(=O)c3ccccc3)CC2)cc1 | -17%
10 | C=C(C)CSc1nnc2[nH]c(=O)cc(N)n12 | -19%
11 | O=C(NCC1CCCO1)c1ccc2c(=O)n(Cc3ccco3)c(SCC(=O)N3CCCC3)nc2c1 (stereo unspecified) | 0%
12 | O=C(CCN1C(=O)/C(=C\C=C\c2ccccc2)SC1=S)Nc1cccc(C(=O)O)c1 | 93% (active)
13 | CCCCCCCc1c(O)nc(SCC(=O)O)[nH]c1=O | -6%
14 | O=c1c2cc(Br)ccc2nc(-c2ccc(Cl)cc2)n1O | 101% (active)
15 | Cc1ccccc1Cn1c(O)c(N=NC(=S)Nc2ccccc2F)c2ccccc21 | 6% (active)
16 | CCC(C)Sc1nc2c([nH]c3ccccc32)c(=O)n1C (stereo unspecified) | -5%
17 | CN1C(=O)C2(OCC(C)([N+](=O)[O-])CO2)c2ccccc21 (stereo unspecified) | -7%
18 | CC(C)c1ccc(NC(=O)C2CC3CCC2C3)cc1 (stereo unspecified) | -10%
19 | CC1(OC(=O)c2ccc(Cl)nc2)C(=O)C=C2C=C(c3ccc(C#N)cc3)OC=C2C1=O (stereo unspecified) | -3%
20 | Cc1ccc(F)cc1CNC(=O)C1CCC(=O)N(C2CC2)C1 (stereo unspecified) | -7%
21 | Cc1ccc(C(C)C)cc1OCC(=O)Nc1ccc(N2CCCCC2)cc1 | -11%
22 | CCOc1ccc(Nc2ccc([N+](=O)[O-])c3nonc23)cc1 | -6%
23 | CCOC(=O)/C(C)=N/NC(=O)c1cccc([N+](=O)[O-])c1 | 3% (active)
24 | O=C(Nc1ncc(Br)s1)C(Cc1ccccc1)n1cccc1 (stereo unspecified) | 22% (active)
25 | COc1ccc(-c2nn(-c3ccccc3)cc2C(=O)Nc2cccc(C(=O)O)c2)cc1[N+](=O)[O-] | -27%
26 | Nc1cc(N)nc(SCc2cc(=O)oc3cc4c(cc23)CCC4)n1 | -35%

Row | SMILES | activity increase over dofetilide control, less the hit threshold
27 | COc1ccc2ncc(OC(C)=O)cc2c1 | -14%
28 | O=C(OCC(=O)N1CCOCC1)c1ccc(Cl)cc1[N+](=O)[O-] | -13%
29 | Cc1cc(SCC(=O)c2cccc([N+](=O)[O-])c2)nc(=O)[nH]1 | -9%
30 | COc1ccc(-c2csc(NC(=S)NC(=O)c3ccc4ccccc4c3)n2)cc1OC | -9%
31 | Cc1cc(C)n(-c2nc(NCCCN(C)C)c3c4c(sc3n2)CCCC4)n1 | -10%
32 | CCN(CC)S(=O)(=O)c1ccc2[nH]c(=O)cc(C(=O)Nc3cccc(C(C)=O)c3)c2c1 | -4%
33 | CSC1=C(C#N)C(CC(C)C)C2=C(CCCC2=O)N1 (stereo unspecified) | -12%
34 | COC(=O)c1c(NC(=O)C(C)(C)C)csc1C | -11%
35 | CC1CCCC(C(=O)OCc2ccccc2)N1 (stereo unspecified) | -3%
36 | CCOC(=O)c1c(NS(=O)(=O)c2ccc(Br)cc2)sc2c1CCC2 | 68% (active)
37 | CCCc1nc(SCC(=O)Nc2cc(C)on2)c2ccccc2n1 | -10%
38 | O=C(NC(=S)Nc1ccccc1F)c1ccc(Br)o1 | 43% (active)
39 | COc1ccc(C(=O)CC(=O)C(=O)Nc2ccccc2Cl)cc1 | 31% (active)
40 | Cn1c(CNC(=O)c2ccccc2F)nnc1SCc1nc2ccccc2c(=O)[nH]1 | -9%
41 | CN1C(=O)CSc2ccc(NC(=O)N3CCc4ccccc43)cc21 | -10%
42 | CCC1(c2ccc(Cl)cc2)NC(=S)N(c2ccc(C)c(C)c2)N1 (stereo unspecified) | 100% (active)
43 | CCc1ccc(NC(=O)C(=O)NNC(=O)COc2cccc(OC)c2)cc1 | 14% (active)
44 | COc1cc(Cl)c(C)cc1NC(=O)CSc1sc2c(O)cc(=O)[nH]c2c1C#N | 1% (active)
45 | N=C1C(=O)OCC1c1cc(Cl)ccc1NC(=O)Nc1ccccc1 (stereo unspecified) | -9%
46 | O=C(CCCc1c[nH]c2ccccc12)Nc1ccc(S(=O)(=O)Nc2ncccn2)cc1 | -19%
47 | Cc1ccc(NC(=O)CSc2nnc(-c3cccnc3)n2-c2ccc(C)cc2)cc1 | -20%
48 | Nc1ncnc(Oc2cccc3cccnc23)c1[N+](=O)[O-] | -12%
49 | COc1ccc(CN2CCn3ncc(C(=O)Nc4ccccc4)c3C2=O)cc1 | -16%
50 | CCCn1c(=S)[nH]c2ccc(C(F)(F)F)cc21 | -3%
51 | CCc1nccn1S(=O)(=O)c1ccc2ccc(C)cc2c1 | -15%
